Over roughly 8,300 sequences, “log2 fold change of degron read counts, EGFP-low vs EGFP+ sorted cells (limma voom), compound-induced degradation” has its median near -1.1; the highest 2% begin near 3.2. This excerpt belongs to a sample that is enriched for the highest values.
T1: CRBN, Q96SW2
T1 chain: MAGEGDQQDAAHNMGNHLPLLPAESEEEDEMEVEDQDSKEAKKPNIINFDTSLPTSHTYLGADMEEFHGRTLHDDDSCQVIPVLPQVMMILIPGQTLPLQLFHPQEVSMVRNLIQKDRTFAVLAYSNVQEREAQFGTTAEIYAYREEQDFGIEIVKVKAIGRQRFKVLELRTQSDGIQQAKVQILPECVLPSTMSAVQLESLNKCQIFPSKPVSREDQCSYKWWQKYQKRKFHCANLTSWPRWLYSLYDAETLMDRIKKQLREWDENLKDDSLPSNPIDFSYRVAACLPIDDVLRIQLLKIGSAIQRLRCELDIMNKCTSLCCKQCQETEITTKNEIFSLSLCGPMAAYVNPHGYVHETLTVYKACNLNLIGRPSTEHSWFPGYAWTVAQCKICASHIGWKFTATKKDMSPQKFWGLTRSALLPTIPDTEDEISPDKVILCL

B1: 46F_47R_49P_50V_52G_53A_54H_55F_67L_, Q9UKT9 (peptide)
chain: FRCPVCGAHFTQKGNLLRHIKL
B2: 46F_47D_49P_50V_52G_53A_54H_55F_67L_, Q9UKT9 (peptide)
chain: FDCPVCGAHFTQKGNLLRHIKL
B3: 46F_47Q_49P_50V_52G_53A_54H_55F_67L_, Q9UKT9 (peptide)
chain: FQCPVCGAHFTQKGNLLRHIKL
B4: 46F_47W_49P_50V_52G_53A_54H_55F_67L_, Q9UKT9 (peptide)
chain: FWCPVCGAHFTQKGNLLRHIKL
B5: 46F_47M_49P_50V_52G_53A_54H_55F_67L_, Q9UKT9 (peptide)
chain: FMCPVCGAHFTQKGNLLRHIKL
B6: 46F_47A_49P_50V_52G_53A_54H_55F_67L_, Q9UKT9 (peptide)
chain: FACPVCGAHFTQKGNLLRHIKL
B7: 46F_47G_49P_50V_52G_53A_54H_55F_67L_, Q9UKT9 (peptide)
chain: FGCPVCGAHFTQKGNLLRHIKL
B8: 46F_47V_49P_50V_52G_53A_54H_55F_67L_, Q9UKT9 (peptide)
chain: FVCPVCGAHFTQKGNLLRHIKL
B9: 46F_47Y_49P_50V_52G_53A_54H_55F_67L_, Q9UKT9 (peptide)
chain: FYCPVCGAHFTQKGNLLRHIKL
B10: 46L_47A_49E_50I_52G_53F_54L_55C_67L_, Q9UKT9 (peptide)
chain: LACEICGFLCTQKGNLLRHIKL
B11: 46F_47G_49D_50I_52G_53A_54F_55F_67L_, Q9UKT9 (peptide)
chain: FGCDICGAFFTQKGNLLRHIKL
B12: 46F_47E_49P_50I_52G_53H_54K_55F_67L_, Q9UKT9 (peptide)
chain: FECPICGHKFTQKGNLLRHIKL
B13: 46F_47D_49E_50I_52G_53R_54L_55F_67L_, Q9UKT9 (peptide)
chain: FDCEICGRLFTQKGNLLRHIKL
B14: 46F_47W_49D_50I_52G_53A_54T_55F_67L_, Q9UKT9 (peptide)
chain: FWCDICGATFTQKGNLLRHIKL
B15: 46F_47G_49E_50I_52G_53R_54E_55F_67L_, Q9UKT9 (peptide)
chain: FGCEICGREFTQKGNLLRHIKL
B16: 46F_47Y_49E_50I_52G_53A_54F_55F_67L_, Q9UKT9 (peptide)
chain: FYCEICGAFFTQKGNLLRHIKL
B17: 46F_47C_49E_50I_52G_53A_54F_55F_67L_, Q9UKT9 (peptide)
chain: FCCEICGAFFTQKGNLLRHIKL
B18: 46F_47E_49E_50I_52G_53A_54L_55F_67L_, Q9UKT9 (peptide)
chain: FECEICGALFTQKGNLLRHIKL
B19: 46F_47E_49E_50I_52G_53A_54R_55F_67L_, Q9UKT9 (peptide)
chain: FECEICGARFTQKGNLLRHIKL
B20: 46F_47A_49E_50I_52G_53A_54F_55F_67L_, Q9UKT9 (peptide)
chain: FACEICGAFFTQKGNLLRHIKL
B21: 46F_47W_49E_50I_52G_53A_54R_55F_67L_, Q9UKT9 (peptide)
chain: FWCEICGARFTQKGNLLRHIKL
B22: 46F_47W_49E_50I_52G_53A_54L_55F_67L_, Q9UKT9 (peptide)
chain: FWCEICGALFTQKGNLLRHIKL
B23: 46F_47F_49E_50I_52G_53A_54R_55F_67L_, Q9UKT9 (peptide)
chain: FFCEICGARFTQKGNLLRHIKL
B24: 46F_47T_49E_50I_52G_53A_54R_55F_67L_, Q9UKT9 (peptide)
chain: FTCEICGARFTQKGNLLRHIKL
B25: 46F_47H_49P_50I_52G_53H_54S_55F_67L_, Q9UKT9 (peptide)
chain: FHCPICGHSFTQKGNLLRHIKL
B26: 46F_47D_49N_50Q_52G_53R_54H_55F_67L_, Q9UKT9 (peptide)
chain: FDCNQCGRHFTQKGNLLRHIKL
B27: 46F_47F_49E_50Q_52G_53A_54I_55F_67L_, Q9UKT9 (peptide)
chain: FFCEQCGAIFTQKGNLLRHIKL
B28: 46L_47G_49N_50Q_52G_53F_54S_55C_67L_, Q9UKT9 (peptide)
chain: LGCNQCGFSCTQKGNLLRHIKL

Target: T1, CRBN, Q96SW2
Assay: log2 fold change of degron read counts, EGFP-low vs EGFP+ sorted cells (limma voom), compound-induced degradation; higher = more compound-induced degradation of the degron-EGFP fusion; degrons are variants of IKZF1/3 zinc finger 2; compound dose not given here
Details: Jurkat, 18 h
[1] = compound: compound 19 (5-tert-butyl-thalidomide)
[2] = compound: compound 22 (5-morpholino-thalidomide)
[3] = compound: compound 33 (diphenyl IMiD analogue)
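Note: pooled lentiviral library of zinc finger degron-EGFP fusions in mCherry-positive Jurkat cells, FACS-sorted after compound exposure, with degron abundance counted by next-generation sequencing.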

Row | Sequence | log2 fold change of degron read counts [1] | log2 fold change of degron read counts [2] | log2 fold change of degron read counts [3] | log2 fold change of degron read counts (compound: thalidomide)
1 | B1 | -0.862 | -0.227 | 0.973 | 0.478
2 | B2 | 2.9 | 1.04 | 0.819 | 1.19
3 | B3 | -0.252 | 1.64 | 1.32 | 3.27
4 | B4 | 2.57 | 3.79 | 1.99 | 0.84
5 | B5 | -0.687 | 0.177 | 2.13 | 0.77
6 | B6 | 2.93 | 1.05 | 0.871 | 0.221
7 | B7 | 2.85 | 0.903 | 1.38 | 0.174
8 | B8 | -0.62 | 1.87 | 1.15 | 2.07
9 | B9 | 2.89 | 3.48 | 2.31 | 0.928
10 | B10 | 0.343 | -0.688 | -1.12 | -0.901
11 | B11 | 0.984 | -0.922 | 1.74 | -1.18
12 | B12 | -3.48 | -2.51 | -2.67 | -1.19
13 | B13 | -2.24 | -1.71 | -0.0163 | -0.815
14 | B14 | 2.74 | 3.05 | 0.604 | -1.08
15 | B15 | -2.14 | -2.75 | -2.14 | -2.84
16 | B16 | 3.38 | 3.27 | 2.4 | -0.228
17 | B17 | 0.678 | -0.0744 | 1.4 | -0.2
18 | B18 | -2.06 | -1.77 | 0.784 | 1.34
19 | B19 | 1.13 | -0.528 | 1.59 | 3.55
20 | B20 | 2.61 | 0.556 | -0.131 | -0.84
21 | B21 | 3.43 | 3.51 | 1.48 | 1.46
22 | B22 | 2.93 | 2.99 | 2.06 | -0.0847
23 | B23 | 3.53 | 3.66 | 1.66 | 1.89
24 | B24 | 1.84 | 3.12 | 1.85 | 3.23
25 | B25 | -2.13 | -1.94 | -1.36 | -2.32
26 | B26 | -2.61 | -2.91 | -2.55 | -2.64
27 | B27 | -0.0994 | 0.676 | -1.15 | -1.09
28 | B28 | -1.87 | -2.27 | -1.97 | -1.71
